The values below come from PubChem BioAssay AID2058 (Sanford-Burnham Center for Chemical Genomics, 2009).

The whole screen tested about 290,000 compounds, of which about 150 (0.052%) were called active. Only a selection was taken, and actives are over-represented in it overall. Potency and affinity values are given separately. A number with no mark means an inactive call.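 How the source made its calls: active means inhibition of at least 50% with at least 30 cells and total cytoplasm GFP at most 10,000,000; inconclusive means under 30 cells or total GFP of 10,000,000 plus; inactive means the rest.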

In this experiment the target is G-protein coupled receptor 35 (Homo sapiens) (UniProt Q9HC97). Briefly: GPR35 antagonists blocking zaprinast-driven arrestin recruitment, primary screen, imaging, U2OS, beta-arrestin-GFP, zaprinast agonist (AID 2058). As to conditions: U2OS GPR35 beta-arrestin-GFP translocation imaging, zaprinast antagonism; at 10 µM; stronger effect = higher value.
Sequence of G-protein coupled receptor 35 (Homo sapiens) (Q9HC97 whole entry, looked up): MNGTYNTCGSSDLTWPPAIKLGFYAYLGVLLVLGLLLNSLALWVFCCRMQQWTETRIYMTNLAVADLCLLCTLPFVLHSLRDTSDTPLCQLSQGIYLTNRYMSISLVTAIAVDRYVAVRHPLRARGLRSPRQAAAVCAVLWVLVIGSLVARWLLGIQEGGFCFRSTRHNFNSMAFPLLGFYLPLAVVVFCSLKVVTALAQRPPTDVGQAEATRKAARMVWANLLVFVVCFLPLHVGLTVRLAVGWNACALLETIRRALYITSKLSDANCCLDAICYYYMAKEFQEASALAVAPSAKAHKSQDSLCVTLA
For the compound `COc1ccc(COc2ccccc2C(=O)Nc2ccccn2)cc1[N+](=O)[O-]`, the inhibition is 15.8%.

Consider `N#C/C(=C\c1ccccc1OCC(=O)O)c1nc2ccccc2[nH]1`, for which the inhibition is -0.8%.

Turning to `CN(C)/C=C1\SC(=S)N(c2ccc(Br)cc2)C1=O`, the inhibition was 21.4%.

On to `N#C/C(=C\c1ccc(N2CCOCC2)o1)c1nc2ccccc2[nH]1`, for which the inhibition was 26.1%.

Consider `CC(=O)c1sc2nc(-c3cccs3)cc(C(F)(F)F)c2c1N`, for which the inhibition was 19.7%.

Turning to `CCCCn1c(=N)n(CC(=O)c2ccc(OC)cc2)c2ccccc21`, the inhibition is -0.5%.

In the case of `CCN1CCN(C(=O)c2ccccc2NC(=O)c2ccc(Cl)cc2)CC1`, the inhibition was 1%.

On to `COc1ccc(/C=C(\C#N)C(=O)NC(C)c2ccccc2)cc1O` (stereo not given), for which the inhibition was 9.9%.

With `CC(C)N(CCc1ccncc1)C(=S)Nc1ccc(F)c(Cl)c1`, the inhibition is 4.6%.

As for `N#C/C(=C\c1ccc(N2CCOCC2)o1)c1ccccc1`, the inhibition is 19.5%.

`O=C(Nc1ccnn1C1CCN(Cc2ccc(OC(F)F)cc2)CC1)C1CCCC1`: the inhibition is 9.2%.

In the case of `COc1cc(N2CCCC2)c(OC)cc1/C=C(/C#N)c1cccc(F)c1`, the inhibition was 30.4%.

`CCn1cnc2cc(NCc3ccc(OC)cc3)ccc21`: the inhibition is -12.4%.

For `CC1(C)CCCC2=C1CC1C(=O)N(O)C(=O)C1C2` (stereo not given), the inhibition is 2.3%.

For the compound `Cc1nc(N2CCC(C)CC2)c2c(C)c(C(=O)Nc3ccc(C)c(F)c3)sc2n1`, the inhibition is 24.7%.

With `O=S(=O)(NN1CCOCC1)c1cc(Cl)cc(Cl)c1O`, the inhibition was -8.3%.

Consider `Cc1[nH]c(=O)[nH]c(=O)c1S(=O)(=O)N1CCCC(C(=O)N2CCN(c3ccccc3Cl)CC2)C1` (stereo not given), for which the inhibition is 3.5%.

As for `COc1cc(C#N)ccc1OCC(=O)N1CCc2ccccc2C1`, the inhibition is 10.3%.

Regarding `COc1cc(/C=C(\C#N)c2nc3ccc(C)cc3[nH]2)c([N+](=O)[O-])cc1OC`, the inhibition was 2.2%.

Regarding `CN(C)c1ccc(/C=C/C(=O)c2ccccc2O)cc1`, the inhibition is 21.4%.

On to `CC(=O)Nc1sc(N/N=C\c2ccc(O)cc2)nc1-c1cccs1`, for which the inhibition is -8.9%.

With `O=C(CCN1C(=O)c2ccncc2C1=O)Nc1ccc(F)cc1`, the inhibition is 3.7%.

As for `CCCCCC(=O)N/N=C(\C)c1ccc(Cl)cc1`, the inhibition was -9.2%.

As to `COc1ccc2nc3oc(C(=O)N4CCN(c5cccc(C(F)(F)F)c5)CC4)cc3cc2c1`, the inhibition was 8.6%.

Take `O=C(/C=C\c1ccco1)c1ccc(NC(=O)c2ccco2)cc1`: the inhibition was 15.5%.

Take `Cc1cc(-c2nn(-c3ccccc3F)cc2CN(C)CC(O)CO)c(C)s1` (stereo not given): the inhibition is 103% (active).

Take `Oc1ccc(C2=NN(c3ccccc3)C(c3ccc(F)cc3)C2)cc1` (stereo not given): the inhibition was 78.6% (active).

On to `CCOC(=O)CC1C(=O)NCCN1c1nc2c(C)cccn2c(=O)c1/C=C1\SC(=S)N(C(C)CC)C1=O` (stereo not given), for which the inhibition is 55.7% (active).

Regarding `Cc1oc(-c2ccccc2F)nc1CN1CCC(C(=O)NC2CC2)CC1`, the inhibition was -1.6%.

`CCc1ccc(C(C)NC(=O)c2ccc3c(c2)OCO3)cc1` (stereo not given): the inhibition was -12.5%.

In the case of `CCCCc1ccc(/C=C2\C(=O)c3ccccc3C(O)=C2C(=O)OCC)cc1`, the inhibition was 59% (active).

With `COc1ccc(/C=C2\SC(=S)N(CCC(=O)Nc3cccc(C(=O)O)c3)C2=O)cc1`, the inhibition was 2.8%.

For `O=C(NCCN1CCOCC1)c1c[nH]c2ccc(S(=O)(=O)N3CCOCC3)cc2c1=O`, the inhibition was 3%.

As for `Cc1cc(SCC(=O)N/N=C/c2ccc(C(=O)O)cc2)nc2ccccc12`, the inhibition was 1.1%.

In the case of `CCOC(=O)N1CC=C2C(C#N)=C(N)C(C#N)(C#N)[C@H](c3ccsc3)[C@H]2C1`, the inhibition is 7.2%.

For the compound `O=C(NCc1nnc(SCc2ccc(F)cc2)n1-c1ccccc1)C12CC3CC(CC(C3)C1)C2`, the inhibition was -5.2%.

As for `COC(=O)c1sc(S(=O)(=O)N2CCC(C)CC2)c(C(=O)OC)c1C`, the inhibition was 10.9%.

For `Nc1c(C(=O)Nc2nccs2)sc2nc(-c3cccs3)cc(C(F)(F)F)c12`, the inhibition was 14.2%.

For `COc1ccccc1OCCNC(=O)Nc1cc(F)c(F)cc1Cl`, the inhibition is 3.6%.

As for `CCOc1ccccc1N(C)C(=O)Cn1ncc2c([nH]c3ccc(C)cc32)c1=O`, the inhibition is -6.9%.

In the case of `O=C(OCc1cc(Cl)ccc1OC(F)F)c1ccc([N+](=O)[O-])o1`, the inhibition is 8.7%.

In the case of `N#CC1=C(N)C(C#N)(C#N)[C@H](c2cccnc2)[C@H]2CN(C(=O)OCc3ccccc3)CC=C12`, the inhibition is 0.1%.

In the case of `COC(=O)c1cc(NC(=O)c2ccccc2)c(=O)oc1C`, the inhibition is -9.4%.

Turning to `Cc1nn(-c2ccccc2)nc1C(N)=O`, the inhibition is 12.1%.

Turning to `O=C1CC(c2ccccc2)N1c1ccccc1` (stereo not given), the inhibition was 8.1%.

On to `CCN(CC(=O)NC1CCS(=O)(=O)C1)c1nc(-c2ccccc2)nc2ccccc12` (stereo not given), for which the inhibition was 1.8%.

For `CCCN1C(=O)/C(=C/c2c(N3CCNC(=O)C3CC(=O)OC)nc3c(C)cccn3c2=O)SC1=S` (stereo not given), the inhibition is 12.4%.

For `O=S(=O)(Nc1cc2nc3ccccc3nc2n1Cc1ccccc1)c1ccc(Cl)cc1`, the inhibition is 85.4% (active).

In the case of `CCCC1C2CN(C(C)C)CC=C2C(C#N)=C(N)C1(C#N)C#N` (stereo not given), the inhibition was 112% (active).

For the compound `COc1cc(CN2CCCC(C)C2)ccc1OCc1ccccc1` (stereo not given), the inhibition is 9.5%.

For `Oc1ccc(Nc2nc(-c3ccccc3F)nc3ccccc23)cc1`, the inhibition is -5.3%.

Take `COc1ccc(C(=O)/C=C/c2ccc(N3CCCCC3)c([N+](=O)[O-])c2)cc1`: the inhibition is 2.4%.

`CN1CC=C2C(C#N)=C(N)C(C#N)(C#N)[C@H](c3ccoc3)[C@H]2C1`: the inhibition is 74.6% (active).

As to `CCOCCCNC(=O)C(c1ccc(Cl)cc1)N1CCN(c2ccccc2)CC1` (stereo not given), the inhibition was 5.9%.

For the compound `CCCCc1nc(SCC(=O)Nc2nnc(CCCC)s2)n[nH]1`, the inhibition is -13.1%.

`Clc1ccc(Cn2ncc3c(N4CCCC4)ncnc32)cc1`: the inhibition was -11.9%.

On to `CC(C(=O)NCc1ccco1)n1nc(-c2ccccc2)c2cc(Cl)ccc21` (stereo not given), for which the inhibition was 7.1%.

With `N#C/C(=C/c1ccc(N2CCCCC2)o1)c1cccc(F)c1`, the inhibition is 55.7% (active).

As to `CN(C)/C=C1\C(=O)ON=C1c1ccccc1`, the inhibition is -9.5%.

Regarding `CC(CCc1ccccc1)NC(=O)CCN1N=C(c2ccccc2)CCC1=O` (stereo not given), the inhibition was -14.8%.

Consider `COc1ccc(C(=O)/C=C/C(=O)N(CC(=O)NC2CCCCC2)Cc2ccccc2)c(O)c1`, for which the inhibition is -0.1%.

With `COc1ccc(CNc2cc(C)nc3ccc(OC)cc23)cc1`, the inhibition is 7.8%.

On to `O=c1cc(CSCc2ccc(Cl)cc2)[nH]c(=O)[nH]1`, for which the inhibition is 2.3%.

In the case of `O=C(Nc1ccc(Cl)cn1)c1ccc(Oc2ccccc2)cc1`, the inhibition was 0.8%.

In the case of `C[C@@H]1CC=C[C@H]2[C@H]1C(=O)N(Cc1ccccc1)[C@H]2c1ccc(F)c(-c2ccc(N(C)C)cc2)c1`, the inhibition is 17.6%.

`CCN1/C(=C/C=C/C=C/c2sc3ccccc3[n+]2CC)Sc2ccccc21`: the inhibition was 58.9%.

As to `Cc1ccc(N/C(N)=N/c2nc(CSc3ccccn3)cc(=O)[nH]2)c(C)c1`, the inhibition was 2.7%.

For the compound `COc1cccc(CNS(=O)(=O)c2ccc3c(c2)N(C(C)=O)CCO3)c1`, the inhibition is -10.2%.

With `N#Cc1ccccc1NC(=O)CNc1ccccc1N1CCCCC1`, the inhibition is 19.6%.

Turning to `O=C(Nc1nc2ccc3ccccc3c2s1)c1ccc(N2CCCCC2)c([N+](=O)[O-])c1`, the inhibition is 5.5%.

Consider `NS(=O)(=O)c1cccc(C(=O)NC2CCSc3ccccc32)c1` (stereo not given), for which the inhibition is -7.4%.

For `COC(=O)c1ccc(/C=C(\C#N)C(=O)NC(C)c2ccccc2)cc1` (stereo not given), the inhibition was -3.1%.

Regarding `CS(=O)(=O)c1ccc(NCCc2ccc(S(N)(=O)=O)cc2)c([N+](=O)[O-])c1`, the inhibition was -3.1%.

Turning to `O=C1C2C3C=CC(C3)C2C(=O)N1CCCCCCN1C(=O)C2C3C=CC(C3)C2C1=O` (stereo not given), the inhibition is -2%.

Regarding `O=C(NCc1nnc(SCc2ccccc2)n1-c1ccccc1)C12CC3CC(CC(C3)C1)C2`, the inhibition was -5.7%.

With `Cc1nn(C(C)C(=O)NCCc2ccco2)c(=O)c2nn(-c3ccccc3)c(C)c12` (stereo not given), the inhibition was -4%.

Turning to `CCC1C2CN(C(C)=O)CC=C2C(C#N)=C(N)C1(C#N)C#N` (stereo not given), the inhibition was -14.1%.

For the compound `CSc1nc2ccccc2cc1/C=C(\C#N)c1cccc(C)c1`, the inhibition is 55.3% (active).

With `O=c1[nH]c(CN2CCCC2)nc2sc3c(c12)CCC3`, the inhibition is 0.2%.

On to `CCOc1ccc(NC(=S)N(CCN2CCOCC2)Cc2cc3cc4c(cc3[nH]c2=O)OCCO4)cc1`, for which the inhibition was 6.4%.

For the compound `Cc1ccc(-c2cccc(C(=O)NCCc3ccccc3)n2)c2ccccc12`, the inhibition is -3.7%.

For `Cc1cccc(N=Cc2cc(Br)cc(Cl)c2O)c1`, the inhibition is -33.9%.

Regarding `COC(=O)c1cnn(-c2ccccc2)c1/C=N/NC(=S)Nc1ccc(Cl)cc1`, the inhibition was -10.9%.

On to `COc1ccc(CCC(=O)Nc2ccc(Cl)c(S(=O)(=O)N3CCCC3)c2)cc1`, for which the inhibition was -7.8%.

Consider `C=CCn1cc(/C=C/c2cc[n+](C)cc2)c2ccccc21`, for which the inhibition is 17.1%.

Take `CC(=O)N1CC=C2C(C#N)=C(N)C(C#N)(C#N)C(C)C2C1` (stereo not given): the inhibition is 13.2%.

As for `CN(C)c1ccc(/C=C/C(=O)c2cc(Cl)ccc2O)cc1`, the inhibition was 57.6% (active).

Take `Cn1cc(/C=C/C(=O)N2CCCC(C(=O)c3ccc(C(C)(C)C)cc3)C2)cn1` (stereo not given): the inhibition was -6.4%.

On to `Cc1ccc2oc(C(=O)Nc3ccc(S(=O)(=O)Nc4ncccn4)cc3)c(C)c2c1`, for which the inhibition was 18.7%.

As for `O=S(=O)(Nc1ccc(N=Nc2ccc(O)c3ccccc23)cc1)c1ccccc1`, the inhibition is 70.3% (active).
